The text below walks through data of publication PMC9911399, “Two distinct binding modes provide the RNA-binding protein RbFox with extraordinary sequence specificity”.

Numbering of substitutions follows the chain as printed; changes in the protein carry UniProt numbers. Whole data set: some 16,000 sequences, median “ka relative to ugcaugu” near 0.0091, cut for the highest 2% near 0.032. The full list was thinned out, with the highest values kept by preference.

The labels stand for the following.
T1: RBFOX1 RRM (Homo sapiens, UniProt Q9NWB1 109-208)
T1 sequence: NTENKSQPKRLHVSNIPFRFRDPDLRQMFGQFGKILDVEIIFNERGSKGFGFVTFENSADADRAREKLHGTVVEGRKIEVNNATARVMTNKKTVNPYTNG

B1: UAUUAAG (DNA:RNA)
RNA: GGGAGACCGGAAUUCAGAUUGUCCUAUUAAGUUAAAUCCCGUCGUAGCCACCA
DNA 1: CAATCTGAATTCCGGTCTCCC
DNA 2: TGGTGGCTACGACGGGATT
B2: UCGCAGA (DNA:RNA)
RNA: B1 RNA with A26C, U27G, U28C, A30G, G31A
DNA 1: CAATCTGAATTCCGGTCTCCC
DNA 2: TGGTGGCTACGACGGGATT
B3: AUACCGG (DNA:RNA)
RNA: B1 RNA with U25A, A26U, U27A, U28C, A29C, A30G
DNA 1: CAATCTGAATTCCGGTCTCCC
DNA 2: TGGTGGCTACGACGGGATT
B4: ACGUGUU (DNA:RNA)
RNA: B1 RNA with U25A, A26C, U27G, A29G, A30U, G31U
DNA 1: CAATCTGAATTCCGGTCTCCC
DNA 2: TGGTGGCTACGACGGGATT
B5: GCAGUUG (DNA:RNA)
RNA: B1 RNA with U25G, A26C, U27A, U28G, A29U, A30U
DNA 1: CAATCTGAATTCCGGTCTCCC
DNA 2: TGGTGGCTACGACGGGATT
B6: CUGCUCG (DNA:RNA)
RNA: B1 RNA with U25C, A26U, U27G, U28C, A29U, A30C
DNA 1: CAATCTGAATTCCGGTCTCCC
DNA 2: TGGTGGCTACGACGGGATT
B7: CUGCCCG (DNA:RNA)
RNA: B1 RNA with U25C, A26U, U27G, U28C, A29C, A30C
DNA 1: CAATCTGAATTCCGGTCTCCC
DNA 2: TGGTGGCTACGACGGGATT
B8: UGCCCGU (DNA:RNA)
RNA: B1 RNA with A26G, U27C, U28C, A29C, A30G, G31U
DNA 1: CAATCTGAATTCCGGTCTCCC
DNA 2: TGGTGGCTACGACGGGATT
B9: UGCUCGU (DNA:RNA)
RNA: B1 RNA with A26G, U27C, A29C, A30G, G31U
DNA 1: CAATCTGAATTCCGGTCTCCC
DNA 2: TGGTGGCTACGACGGGATT
B10: CUGUCCG (DNA:RNA)
RNA: B1 RNA with U25C, A26U, U27G, A29C, A30C
DNA 1: CAATCTGAATTCCGGTCTCCC
DNA 2: TGGTGGCTACGACGGGATT
B11: UCGUCGU (DNA:RNA)
RNA: B1 RNA with A26C, U27G, A29C, A30G, G31U
DNA 1: CAATCTGAATTCCGGTCTCCC
DNA 2: TGGTGGCTACGACGGGATT
B12: AAAUGGU (DNA:RNA)
RNA: B1 RNA with U25A, U27A, A29G, A30G, G31U
DNA 1: CAATCTGAATTCCGGTCTCCC
DNA 2: TGGTGGCTACGACGGGATT
B13: GAUCCGC (DNA:RNA)
RNA: B1 RNA with U25G, U28C, A29C, A30G, G31C
DNA 1: CAATCTGAATTCCGGTCTCCC
DNA 2: TGGTGGCTACGACGGGATT
B14: CCACACG (DNA:RNA)
RNA: B1 RNA with U25C, A26C, U27A, U28C, A30C
DNA 1: CAATCTGAATTCCGGTCTCCC
DNA 2: TGGTGGCTACGACGGGATT
B15: CUAAGCU (DNA:RNA)
RNA: GGGAGACCGGAAUUCAGAUUGUCCCUAAGCUUUAAAUCCCGUCGUAGCCACCA
DNA 1: CAATCTGAATTCCGGTCTCCC
DNA 2: TGGTGGCTACGACGGGATT
B16: UCCUUUG (DNA:RNA)
RNA: B1 RNA with A26C, U27C, A29U, A30U
DNA 1: CAATCTGAATTCCGGTCTCCC
DNA 2: TGGTGGCTACGACGGGATT
B17: UUUUGUG (DNA:RNA)
RNA: B1 RNA with A26U, A29G, A30U
DNA 1: CAATCTGAATTCCGGTCTCCC
DNA 2: TGGTGGCTACGACGGGATT
B18: UUUGUCG (DNA:RNA)
RNA: B1 RNA with A26U, U28G, A29U, A30C
DNA 1: CAATCTGAATTCCGGTCTCCC
DNA 2: TGGTGGCTACGACGGGATT
B19: UUGUCGU (DNA:RNA)
RNA: B15 RNA with C25U, A27G, A28U, G29C, C30G
DNA 1: CAATCTGAATTCCGGTCTCCC
DNA 2: TGGTGGCTACGACGGGATT
B20: UUUGUCC (DNA:RNA)
RNA: B15 RNA with C25U, A27U, A28G, G29U, U31C
DNA 1: CAATCTGAATTCCGGTCTCCC
DNA 2: TGGTGGCTACGACGGGATT
B21: UUGUUGU (DNA:RNA)
RNA: B15 RNA with C25U, A27G, A28U, G29U, C30G
DNA 1: CAATCTGAATTCCGGTCTCCC
DNA 2: TGGTGGCTACGACGGGATT
B22: UUUGUUG (DNA:RNA)
RNA: B1 RNA with A26U, U28G, A29U, A30U
DNA 1: CAATCTGAATTCCGGTCTCCC
DNA 2: TGGTGGCTACGACGGGATT
B23: UUGUUUG (DNA:RNA)
RNA: B1 RNA with A26U, U27G, A29U, A30U
DNA 1: CAATCTGAATTCCGGTCTCCC
DNA 2: TGGTGGCTACGACGGGATT
B24: UUUUUUG (DNA:RNA)
RNA: B1 RNA with A26U, A29U, A30U
DNA 1: CAATCTGAATTCCGGTCTCCC
DNA 2: TGGTGGCTACGACGGGATT

The assay has as its target T1, RBFOX1 RRM. As to the kind of experiment: EMSA; HiTS-Eq, 1 nM pool, 10 min; buffer printed only for the single-RNA assays: 10 mM Tris pH 7.5, 150 mM NaCl, 3.4 mM EDTA, 0.001% NP-40, 30 C. The note with it: tags: His6 N-terminal (pET28a); label: 5' 32P. The procedure, abridged: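 Purified RbFox RRM, wild type or mutant, was incubated for 10 min in 50 µL with 1 nM of a 5′-radiolabelled RNA pool carrying 7 randomized nucleotides, whose flanks were annealed to DNA oligonucleotides, over a series of increasing protein concentrations. Unbound RNA was resolved on 8% native PAGE, cut out, reverse-transcribed, barcoded by PCR and sequenced on an Illumina HiSeq 2500. Relative association constants were derived from changes in read counts for each RNA species versus the control reaction and normalised to the cognate motif.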
In general terms: A gel shift assay detects complexes by their altered migration in electrophoresis.
Take B1: the binding signal is 0.0136 KA relative to UGCAUGU. Take B2: the binding signal is 0.013 KA relative to UGCAUGU. As to B3, the binding signal was 0.00158 KA relative to UGCAUGU. Regarding B4, the binding signal was 0.0131 KA relative to UGCAUGU. B5: the binding signal was 0.0127 KA relative to UGCAUGU.

With B6, the binding signal is 0.0406 KA relative to UGCAUGU. Consider B7, for which the binding signal is 0.0183 KA relative to UGCAUGU.

Consider B8, for which the binding signal is 0.0214 KA relative to UGCAUGU. B9: the binding signal is 0.0359 KA relative to UGCAUGU.

Consider B10, for which the binding signal was 0.0164 KA relative to UGCAUGU.

On to B11, for which the binding signal is 0.0184 KA relative to UGCAUGU.

On to B12, for which the binding signal is 0.00783 KA relative to UGCAUGU. In the case of B13, the binding signal is 0.0132 KA relative to UGCAUGU.

Regarding B14, the binding signal is 0.0022 KA relative to UGCAUGU. B15: the binding signal was 0.00577 KA relative to UGCAUGU. B16: the binding signal is 0.0195 KA relative to UGCAUGU.

As to B17, the binding signal was 0.0302 KA relative to UGCAUGU. The same measure for B18: 0.0272 KA relative to UGCAUGU; for B19: 0.0256 KA relative to UGCAUGU; for B20: 0.0149 KA relative to UGCAUGU. In the case of B21, the binding signal is 0.0241 KA relative to UGCAUGU. On to B22, for which the binding signal was 0.0349 KA relative to UGCAUGU. In the case of B23, the binding signal is 0.0392 KA relative to UGCAUGU. Turning to B24, the binding signal is 0.0341 KA relative to UGCAUGU.
